Source: the supplement of paper PMC12350171
Structures can show the parent of a compound that is named as a salt.

Columns and labels:
Assay in all cases: growth AUC normalised to DMSO control (median) (fraction of control); higher = less growth inhibition, active = hit call of the paper
Settings in all cases: 20 µM;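 active = normalised median growth AUC below 0.1 of DMSO control; inactive = AUC 0.1 or higher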
P. vulgatus RND KO = test system: P. vulgatus RND KO
Method in brief: (§1)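 In 96-well plates of mGAM seeded at OD578 0.01, strains that had been passaged twice overnight without oxygen were exposed to approved-drug library compounds at 20 μM with 1% DMSO. Hourly OD578 readings were taken for 24 h in an anaerobic incubator. The trapezoidal-rule area under the curve, with curves truncated at entry into stationary phase, was expressed relative to same-plate vehicle wells as the median of three biological replicates.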

P. vulgatus WT = test system: P. vulgatus WT
Method in brief: as §1

[1] = test system: S. enterica typhimurium WT
Method in brief: as §1

[2] = test system: S. enterica typhimurium tolC KO
Method in brief: as §1

Measured: growth AUC normalised to DMSO control
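Note: active when median AUC fell below 0.1.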

CCOC(=O)C1=C[C@@H](OC(CC)CC)[C@H](NC(C)=O)[C@@H](N)C1 [Oseltamivir phosphate]
inactive: P. vulgatus RND KO 1.08 | P. vulgatus WT 1.05 | [1] 0.996 | [2] 0.984

CCC[C@@H]1C[C@@H](C(=O)N[C@@H]([C@H]2O[C@H](SC)[C@H](OP(=O)(O)O)[C@@H](O)[C@H]2O)[C@H](C)Cl)N(C)C1 [Clindamycin Phosphate]
inactive: P. vulgatus RND KO 0.844 | P. vulgatus WT 0.895 | [1] 1 | [2] 0.961

N[C@@H](CSCCCO)C(=O)O [Fudosteine]
inactive: P. vulgatus RND KO 1 | P. vulgatus WT 0.987 | [1] 0.996 | [2] 1

CC(C)C(=O)OCC(=O)[C@@]12O[C@H](C3CCCCC3)O[C@@H]1C[C@H]1[C@@H]3CCC4=CC(=O)C=C[C@]4(C)[C@H]3[C@@H](O)C[C@@]12C [Ciclesonide]
inactive: P. vulgatus RND KO 1.02 | P. vulgatus WT 1.02 | [1] 1.01 | [2] 1.01

CC(C)Cc1ccc(C(C)C(=O)OCc2ccccn2)cc1 (configuration not stated) [Ibuprofen Piconol]
inactive: P. vulgatus RND KO 1 | P. vulgatus WT 1.05 | [1] 0.999 | [2] 0.875

CC=CC1=C(C(=O)O)N2C(=O)[C@@H](NC(=O)[C@H](N)c3ccc(O)cc3)[C@H]2SC1 [Cefprozil]
inactive: P. vulgatus RND KO 1.45 | P. vulgatus WT 1.42 | [1] 1.01 | [2] 0.983

COc1cccc(CCc2ccccc2OCC(CN(C)C)OC(=O)CCC(=O)O)c1 (configuration not stated) [Sarpogrelate hydrochloride]
inactive: P. vulgatus RND KO 1.03 | P. vulgatus WT 1.05 | [1] 1 | [2] 0.988

CC(C)Oc1ccc2c(=O)c(-c3ccccc3)coc2c1 [Ipriflavone]
inactive: P. vulgatus RND KO 1.04 | P. vulgatus WT 1.07 | [1] 0.978 | [2] 0.859

OCC(CO)N[C@H]1C[C@](O)(CO)[C@@H](O)[C@H](O)[C@H]1O [Voglibose]
inactive: P. vulgatus RND KO 1.04 | P. vulgatus WT 1.02 | [1] 0.977 | [2] 1.02

COc1cc(N)cn[n+]1-c1ccccc1 [Amezinium metilsulfate]
inactive: P. vulgatus RND KO 1.01 | P. vulgatus WT 1 | [1] 1 | [2] 1

OC(CNCC(O)C1CCc2cc(F)ccc2O1)C1CCc2cc(F)ccc2O1 (configuration not stated) [Nebivolol hydrochloride]
inactive: P. vulgatus RND KO 0.957 | P. vulgatus WT 1.01 | [1] 0.998 | [2] 0.925

Cc1ccccc1C(=O)Nc1ccc(C(=O)N2CCCC(O)c3cc(Cl)ccc32)c(C)c1 (configuration not stated) [Tolvaptan]
inactive: P. vulgatus RND KO 0.919 | P. vulgatus WT 0.928 | [1] 0.993 | [2] 0.94

C/C(=C(\CCOC(=O)c1ccccc1)SS/C(CCOC(=O)c1ccccc1)=C(/C)N(C=O)Cc1cnc(C)nc1N)N(C=O)Cc1cnc(C)nc1N [Bisbentiamine]
inactive: P. vulgatus RND KO 1.02 | P. vulgatus WT 1.07 | [1] 1.01 | [2] 0.999

CC(=O)OCC(=O)[C@@]1(O)CC[C@H]2[C@@H]3CCC4=CC(=O)C=C[C@]4(C)[C@@]3(Cl)[C@@H](Cl)C[C@@]21C [Dichlorisone acetate]
inactive: P. vulgatus RND KO 0.976 | P. vulgatus WT 0.97 | [1] 0.989 | [2] 0.956

COc1cc(NS(=O)(=O)c2ccc(N)cc2)ncn1 [Sulfamonomethoxine]
inactive: P. vulgatus RND KO 1.02 | P. vulgatus WT 0.976 | [1] 0.955 | [2] 0.974

CCN(CC)C(=O)c1cccnc1 [Nikethamide]
inactive: P. vulgatus RND KO 0.992 | P. vulgatus WT 1 | [1] 1 | [2] 1.01

COc1ccnc(C[S+]([O-])c2nc3cc(OC(F)F)ccc3[nH]2)c1OC (configuration not stated) [Pantoprazole sodium]
inactive: P. vulgatus RND KO 0.991 | P. vulgatus WT 0.998 | [1] 1.01 | [2] 0.937

CCCSc1nc(N[C@@H]2C[C@H]2c2ccc(F)c(F)c2)c2nnn([C@@H]3C[C@H](OCCO)[C@@H](O)[C@H]3O)c2n1 [Ticagrelor]
inactive: P. vulgatus RND KO 0.786 | P. vulgatus WT 0.544 | [1] 1.03 | [2] 0.899

NS(=O)(=O)c1cc2c(cc1Cl)NC(Cc1ccccc1)NS2(=O)=O (configuration not stated) [Benzylhydrochlorothiazide]
inactive: P. vulgatus RND KO 1.08 | P. vulgatus WT 1.1 | [1] 1 | [2] 0.994

C/C(O)=C(\C#N)C(=O)Nc1ccc(C(F)(F)F)cc1 [Teriflunomide]
inactive: P. vulgatus RND KO 0.969 | P. vulgatus WT 0.982 | [1] 1 | [2] 0.88

CC#CCn1c(N2CCC[C@@H](N)C2)nc2c1c(=O)n(Cc1nc(C)c3ccccc3n1)c(=O)n2C [Linagliptin]
inactive: P. vulgatus RND KO 0.987 | P. vulgatus WT 1.02 | [1] 1 | [2] 0.98

C[C@H]1[C@H](OC(=O)CCC(=O)O)O[C@@H]2O[C@@]3(C)CC[C@H]4[C@H](C)CC[C@@H]1[C@@]24OO3 [Artesunate]
inactive: P. vulgatus RND KO 1.01 | P. vulgatus WT 1 | [1] 1 | [2] 1.01

Cc1ccc(C(=O)c2cc(O)c(O)c([N+](=O)[O-])c2)cc1 [Tolcapone]
active: P. vulgatus WT 0.0123
inactive: P. vulgatus RND KO 0.474 | [1] 0.993 | [2] 0.91

C/C(=C1\CCOC(=O)S1)N(C=O)Cc1cnc(C)nc1N [Cycotiamine]
inactive: P. vulgatus RND KO 1.01 | P. vulgatus WT 1.07 | [1] 0.995 | [2] 1

NC(=O)Cc1cccc(C(=O)c2ccccc2)c1N [Nepafenac]
inactive: P. vulgatus RND KO 1.03 | P. vulgatus WT 1.01 | [1] 0.996 | [2] 1.02

O=C(Oc1cccc2cccnc12)c1ccccc1 [Benzoxiquine]
inactive: P. vulgatus RND KO 0.935 | P. vulgatus WT 0.934 | [1] 0.994 | [2] 0.968

COc1ccc2cc1Oc1ccc(cc1)C[C@H]1c3c(cc4c(c3Oc3cc5c(cc3OC)CCN(C)[C@@H]5C2)OCO4)CCN1C [Cepharanthine]
inactive: P. vulgatus RND KO 0.999 | P. vulgatus WT 0.973 | [1] 1.02 | [2] 0.998

O=C1OC(c2ccc(O)cc2)(c2ccc(O)cc2)c2ccccc21 [Phenolphthalein]
inactive: P. vulgatus RND KO 0.979 | P. vulgatus WT 0.994 | [1] 1.02 | [2] 0.524

CO[C@@H]1[C@@H](O[C@@H]2O[C@H](C)[C@@H](O[C@H]3C[C@@](C)(O)[C@@H](O)[C@H](C)O3)[C@H](N(C)C)[C@H]2O)[C@@H](CC=O)C[C@@H](C)[C@@H](O[C@H]2CC[C@H](N(C)C)[C@@H](C)O2)/C=C/C=C/C[C@@H](C)OC(=O)C[C@H]1OC(C)=O [Acetyl spiramycin]
active: P. vulgatus RND KO 0.0119 | P. vulgatus WT 0.00707
inactive: [1] 0.991 | [2] 0.65

CCOc1ccccc1C(N)=O [Ethenzamide]
inactive: P. vulgatus RND KO 1.02 | P. vulgatus WT 1.03 | [1] 1 | [2] 1

Cc1[nH]cnc1CN1CCc2c(c3ccccc3n2C)C1=O [Alosetron hydrochloride]
inactive: P. vulgatus RND KO 0.996 | P. vulgatus WT 0.999 | [1] 1 | [2] 0.995

Oc1cc(O)c2c(c1)O[C@H](c1ccc(O)c(O)c1)[C@@H](O)C2 [Cianidanol]
inactive: P. vulgatus RND KO 1 | P. vulgatus WT 1.01 | [1] 1.01 | [2] 0.994

CNC(=O)OCc1cccc(COC(=O)NC)n1 [Pyricarbate]
inactive: P. vulgatus RND KO 1.03 | P. vulgatus WT 1.08 | [1] 1.01 | [2] 0.999

C#CCN[C@@H]1CCc2ccccc21 [Rasagiline]
inactive: P. vulgatus RND KO 0.989 | P. vulgatus WT 0.96 | [1] 1 | [2] 0.982

Oc1c(Cl)cc(Cl)cc1Sc1cc(Cl)cc(Cl)c1O [Bithionol]
active: P. vulgatus RND KO 0.0149 | P. vulgatus WT 0.0115 | [2] 0.0167
inactive: [1] 0.991

O=S(=O)(c1cccc2cnccc12)N1CCCNCC1 [Fasudil Hydrochloride]
inactive: P. vulgatus RND KO 1 | P. vulgatus WT 1 | [1] 1 | [2] 1.01

Nc1c(CC(=O)O)cccc1C(=O)c1ccc(Br)cc1 [Bromfenac]
inactive: P. vulgatus RND KO 1.04 | P. vulgatus WT 1.04 | [1] 1.01 | [2] 0.999

C[C@H](Cc1cc2c(c(C(N)=O)c1)N(CCCO)CC2)NCCOc1ccccc1OCC(F)(F)F [Silodosin]
inactive: P. vulgatus RND KO 1.06 | P. vulgatus WT 1.05 | [1] 1.01 | [2] 0.961

COc1ccc(C(=O)c2ccc(C)cc2)c(O)c1 [Mexenone]
inactive: P. vulgatus RND KO 0.999 | P. vulgatus WT 1 | [1] 1 | [2] 0.931

Nc1cccc2c1C(=O)N(C1CCC(=O)NC1=O)C2=O (configuration not stated) [Pomalidomide]
inactive: P. vulgatus RND KO 1.06 | P. vulgatus WT 1.09 | [1] 1.02 | [2] 0.983

C[C@H](N[C@@H](CCc1ccccc1)C(=O)O)C(=O)N1CCC[C@H]1C(=O)O [Enalaprilat dihydrate]
inactive: P. vulgatus RND KO 0.99 | P. vulgatus WT 0.986 | [1] 0.992 | [2] 0.995

Cn1c([N+](=O)[O-])cnc1COC(N)=O [Ronidazole]
inactive: [1] 0.999 | [2] 0.923
active: P. vulgatus RND KO 0.0102 | P. vulgatus WT 0.00777

CC(C)c1nc(CN(C)C(=O)N[C@H](C(=O)N[C@@H](Cc2ccccc2)C[C@H](O)[C@H](Cc2ccccc2)NC(=O)OCc2cncs2)C(C)C)cs1 [Ritonavir]
inactive: P. vulgatus RND KO 1.04 | P. vulgatus WT 1.04 | [1] 0.998 | [2] 0.97
